From the supplement of paper PMC3545927
The list shows a part of the results. The true hit rate is not given.

Target: furin, P09958
Assay: furin cleavage Z-score vs untreated control; higher = more cleavage, active = 3.5 or more, inactive = 1 or less, 8 variable residues between constant flanks
Procedure, shortened: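 Furin-free reactions served as the baseline for the cleavage Z-score, which is the log read count lowess-adjusted and scaled by median absolute deviation. Counts came from released DNA, adapter-tagged by PCR and sequenced. Purified furin had cut 8-mer peptides fused to a cDNA oligonucleotide on magnetic beads during 7.5, 15 or 30 min at 1:10 enzyme:substrate.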
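Also: purified furin at 1:10 enzyme:substrate in 50 mM HEPES pH 7.5.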

Chain of furin, P09958 (P09958 whole entry): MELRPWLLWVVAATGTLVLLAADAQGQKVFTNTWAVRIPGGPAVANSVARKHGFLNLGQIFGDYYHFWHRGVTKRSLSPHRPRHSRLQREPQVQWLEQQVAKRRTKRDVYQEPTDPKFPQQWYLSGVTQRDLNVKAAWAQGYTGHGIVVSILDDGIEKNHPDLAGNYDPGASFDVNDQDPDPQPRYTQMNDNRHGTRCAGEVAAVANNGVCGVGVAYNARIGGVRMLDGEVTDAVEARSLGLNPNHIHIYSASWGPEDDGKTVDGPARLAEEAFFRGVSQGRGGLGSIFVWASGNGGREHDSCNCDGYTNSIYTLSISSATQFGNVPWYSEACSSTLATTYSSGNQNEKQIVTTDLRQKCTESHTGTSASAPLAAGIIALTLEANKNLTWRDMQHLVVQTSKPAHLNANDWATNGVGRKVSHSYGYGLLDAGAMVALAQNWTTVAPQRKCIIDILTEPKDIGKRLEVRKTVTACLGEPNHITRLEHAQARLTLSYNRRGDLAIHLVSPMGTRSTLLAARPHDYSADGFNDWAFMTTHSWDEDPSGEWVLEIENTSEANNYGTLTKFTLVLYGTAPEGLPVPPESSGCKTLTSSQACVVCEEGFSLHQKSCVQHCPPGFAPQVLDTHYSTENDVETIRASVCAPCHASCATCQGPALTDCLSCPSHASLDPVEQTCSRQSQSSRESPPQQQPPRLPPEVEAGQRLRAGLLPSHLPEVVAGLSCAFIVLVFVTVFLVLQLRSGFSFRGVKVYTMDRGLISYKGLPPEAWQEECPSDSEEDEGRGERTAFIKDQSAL

| Sequence | furin cleavage Z-score (7.5 min) | furin cleavage Z-score (15 min) | furin cleavage Z-score (30 min) |
| --- | --- | --- | --- |
| CATWMNSTGFAGNASASA [HC437] | 0.658 (inactive) | 2.27 | -0.141 (inactive) |
| CATTPCSGSDAGNASASA [HC1931] | -0.759 (inactive) | -0.942 (inactive) | -0.913 (inactive) |
| CARPKRADTFAGNASASA [FS-2054] | 5.65 (active) | 7.21 (active) | 7.85 (active) |
| CARPKRLDSAAGNASASA [FS-2578] | -0.648 (inactive) | -0.15 (inactive) | 0.332 (inactive) |
| CARPKRCPRSAGNASASA [FS-2055] | 7.03 (active) | 6.47 (active) | 5.65 (active) |
| CARPSRKRRSAGNASASA [FS-1070] | 12.8 (active) | 11.6 (active) | 9.65 (active) |
| CARPSGMFDSAGNASASA [HC914] | -0.826 (inactive) | -0.415 (inactive) | -0.285 (inactive) |
| CARPKRYFTIAGNASASA [FS-2579] | -0.409 (inactive) | -0.643 (inactive) | -0.0555 (inactive) |
| CARHIRKRRSAGNASASA [FS-1157] | 13.5 (active) | 13.3 (active) | 9.11 (active) |
| CASTPCSALLAGNASASA [HC2545] | 0.599 (inactive) | 1.06 | 0.284 (inactive) |
| CATTPLARAAAGNASASA [HC1565] | -0.63 (inactive) | 1.08 | -0.687 (inactive) |
| CADITKLLLAAGNASASA [HC604] | -1.43 (inactive) | 0.163 (inactive) | 0.0126 (inactive) |
| CAGERRKRRSAGNASASA [FS-425] | 14.4 (active) | 13.6 (active) | 11 (active) |
| CAEIKRKWRSAGNASASA [FS-21] | 2.15 | 3.65 (active) | 5.04 (active) |
| CAGSHMKRRSAGNASASA [FS-659] | -0.564 (inactive) | 0.785 (inactive) | 1.98 |
| CAEISRKRRSAGNASASA [FS-649] | 10.9 (active) | 9.94 (active) | 7.56 (active) |
| CAEFERRWRSAGNASASA [FS-230] | -1.8 (inactive) | -0.415 (inactive) | 0.059 (inactive) |
| CAAGKRVYYLAGNASASA [HC1559] | -0.901 (inactive) | 0.829 (inactive) | -0.892 (inactive) |
| CAAGKRKRRSAGNASASA [FS-1299] | 12.8 (active) | 14.7 (active) | 10.5 (active) |
| CAEVACHRPSAGNASASA [HC2343] | 0.99 (inactive) | 0.762 (inactive) | 1.27 |
| CACPTDCFRKAGNASASA [HC451] | 0.183 (inactive) | -0.762 (inactive) | -0.961 (inactive) |
| CAVVLVGLMAAGNASASA [HC571] | -0.371 (inactive) | 0.0646 (inactive) | -0.205 (inactive) |

| Sequence | furin cleavage Z-score (7.5 min) | furin cleavage Z-score (15 min) | furin cleavage Z-score (30 min) |
| --- | --- | --- | --- |
| CASLHSYSPGAGNASASA [HC1607] | -1.22 (inactive) | 0.427 (inactive) | 0.0666 (inactive) |
| CARVKRSVVVAGNASASA [FS-2840] | 8.15 (active) | 9.71 (active) | 8.81 (active) |
| CAEVVTSTVVAGNASASA [HC2230] | -0.163 (inactive) | -0.129 (inactive) | -0.367 (inactive) |
| CAPTSGDVVVAGNASASA [HC874] | -0.612 (inactive) | 0.813 (inactive) | -0.497 (inactive) |
| CAPRKKRTVVAGNASASA [HC1324] | 11.4 (active) | 13.7 (active) | 11.3 (active) |
| CARVKKSVEVAGNASASA [FS-3118] | 4.33 (active) | 7.31 (active) | 8.17 (active) |
| CARKKRSVVVAGNASASA [DV4] | 9.41 (active) | 10.1 (active) | 9.47 (active) |
| CARCRRCVVVAGNASASA [FS-2327] | -0.669 (inactive) | 0.654 (inactive) | 1.36 |
| CAEVTTSTWVAGNASASA [HC2198] | -0.604 (inactive) | 0.139 (inactive) | -0.711 (inactive) |
| CAFTPSPVVVAGNASASA [HC415] | -0.406 (inactive) | -0.269 (inactive) | -0.296 (inactive) |
| CARVVTSTWVAGNASASA [HC2153] | 1.81 | 1.03 | 0.0503 (inactive) |
| CAEVPCHVPSAGNASASA [HC2370] | -0.196 (inactive) | 0.881 (inactive) | 0.0659 (inactive) |
| CAVIPTSGDVAGNASASA [HC873] | -1.48 (inactive) | -0.378 (inactive) | 1.84 |
| CAYRLWHYPCAGNASASA [HC467] | 0.186 (inactive) | 0.568 (inactive) | 0.0366 (inactive) |
| CAVVCFSMSYAGNASASA [HC86] | -0.132 (inactive) | 1.31 | 0.28 (inactive) |
| CADIEVVTSTAGNASASA [HC2284] | -0.624 (inactive) | -0.333 (inactive) | -1.16 (inactive) |
| CAPRCLVDYPAGNASASA [HC463] | 0.288 (inactive) | -0.558 (inactive) | -0.868 (inactive) |
| CAMEECSQDLAGNASASA [HC1751] | -0.0304 (inactive) | -0.261 (inactive) | 0.894 (inactive) |
| CASTPCSAHFAGNASASA [HC2567] | 1.04 | -0.481 (inactive) | 1.8 |
| CARVKKEWEEAGNASASA [FS-1871] | -0.778 (inactive) | -0.527 (inactive) | -1.03 (inactive) |
| CARVKKSPPEAGNASASA [FS-2196] | 3.38 | 4.49 (active) | 5.53 (active) |
| CARVVLSGKPAGNASASA [HC1003] | -0.899 (inactive) | -0.703 (inactive) | -0.908 (inactive) |
